From PubChem BioAssay AID1051 (The Scripps Research Institute Molecular Screening Center, 2008)
Out of some 99,000 compounds screened, about 340 (0.34%) were called active. No stated cut-off is given here; in the data, active means TR-FRET ratio above about 2300; inactive means the rest. The sample as a whole holds a higher share of actives than the screen did.

Assay: signal artefacts in PPARgamma/SRC-1 readout – biochemical, TR-FRET emission ratio, artefact control for PPARgamma SRC-1 recruitment agonists, primary screen (AID 1051)
Conditions: TR-FRET detection artefact counter-screen, at 8 µM, stronger effect = higher value

| SMILES | TR-FRET ratio |
| --- | --- |
| O=C(C1CC1)N1N=C2CCCCC2C1(O)C(F)(F)F (centres undefined) | 1750 (inactive) |
| COc1ccc(NC(=O)COC(=O)c2ccncc2)c(OC)c1 | 1980 (inactive) |
| CCC1CO/C(=C(\C(=C(Cl)Cl)N2CCOCC2)[N+](=O)[O-])N1 (centres undefined) | 1830 (inactive) |
| COc1cccc(NC(=S)NCc2ccccn2)c1 | 1990 (inactive) |
| CCOC(=O)c1sc(-c2cccc([N+](=O)[O-])c2)cc1N | 1540 (inactive) |
| CC(=O)c1cccc(CN2CCC(CO)(Cc3ccccc3)CC2)c1 | 1590 (inactive) |
| Cc1cc(CNCc2c(C(=O)N(C)Cc3ccccc3)nc3ccccn23)nn1C | 1760 (inactive) |
| CN(C)C(=O)N1CCNCC1 | 1920 (inactive) |
| CCOC(=O)NC(=O)C(=CNc1cccc(OC)c1)C(=O)NC(=O)OCC | 1950 (inactive) |
| CS(=O)(=O)N(CC(=O)NC1CCCC1)Cc1ccc(F)cc1 | 1700 (inactive) |
| CS/C(=C\[N+](=O)[O-])Nc1ccc(C)cc1 | 1980 (inactive) |
| COc1ccc(NC(=S)N2CCCC(CO)C2)c(OC)c1 (centres undefined) | 1690 (inactive) |
| N#Cc1c(-c2ccc(Cl)cc2)c2c([nH]c1=S)CCCC2 | 2380 (active) |
| O=C(O)Cc1ccc(-c2ccccc2)cc1 | 1790 (inactive) |
| C=CCn1c(=NC(=O)c2cccs2)sc2cc(NC(C)=O)ccc21 | 2340 (active) |
| CC(C)N(C(=O)Cn1cc(SCC(=O)N2CCCC2)c2ccccc21)C(C)C | 1650 (inactive) |
| Cc1nc(N2CCN(c3ccccn3)CC2)c2c(C)c(C(=O)Nc3ccc(F)cc3)sc2n1 | 1920 (inactive) |
| CCOC(=O)Cc1csc(NC(=O)CSc2ccc(Br)cc2)n1 | 1780 (inactive) |
| CCOc1ccc(CCNC(=O)CSc2cc(=O)n(C)c3ccc(Cl)cc23)cc1OCC | 2230 (inactive) |
| Cn1cnnc1SCc1nnc(-c2ccccc2Br)o1 | 1590 (inactive) |
| CCOC(=O)c1c(C)[nH]c(=S)c(C#N)c1-c1ccccc1 | 1630 (inactive) |
| COc1cc(NS(=O)(=O)c2ccc(NC(=O)c3ccc(S(=O)(=O)N4CCCCC4)cc3)cc2)ncn1 | 1650 (inactive) |

| SMILES | TR-FRET ratio |
| --- | --- |
| Fc1ccc(COc2cccc(-c3n[nH]c(=S)o3)c2)cc1 | 3340 (active) |
| O=C(CO/N=C/c1ccc(OC(F)F)cc1)NCc1ccc(F)cc1 | 1970 (inactive) |
| CCN(CCn1cccn1)C(=O)CC1C(=O)NCCN1Cc1cccc(OC)c1OC (centres undefined) | 1620 (inactive) |
| O=C(Cc1cccs1)Nc1cccc(-c2nc3ccccc3[nH]2)c1 | 1820 (inactive) |
| CSc1ccc(CN2C(=O)NC3(CCCCCC3)C2=O)cc1 | 1630 (inactive) |
| COc1ccnc(Oc2ccccc2)n1 | 1760 (inactive) |
| COc1ccc(/C=C(\C#N)C(=O)ONC2=NCCCCC2)cc1 | 1820 (inactive) |
| Cc1nc2ccccc2n1CC(=O)N/N=C/c1cccnc1 | 1750 (inactive) |
| CCN(CC)Cc1nc2sc(C)c(C)c2c(=O)[nH]1 | 1970 (inactive) |
| Clc1cccc(-c2nc(NCC3CCCO3)c3ccccc3n2)c1 (centres undefined) | 1630 (inactive) |
| O=[N+]([O-])c1cc(S(=O)(=O)N2CCCC2)ccc1NN=C1CCCC1 | 1910 (inactive) |
| Cc1nc(N2CCOCC2)c2c(C)c(C(=O)Nc3ccc(C(F)(F)F)cc3)sc2n1 | 1820 (inactive) |
| CC(OC(=O)c1ccc2ccccc2n1)C(=O)c1ccccc1 (centres undefined) | 1760 (inactive) |
| O=C(Nc1ccc(N2CCN(C(=O)c3cccs3)CC2)cc1)c1cccnc1Cl | 1580 (inactive) |
| Cc1ccc(CN2CCN(/N=C/c3cccnc3)CC2)c(C)c1 | 1720 (inactive) |
| Cc1cccc(NC(=O)c2ccc3ccccc3n2)n1 | 2320 (active) |
| CC(=O)Nc1ccc(S(=O)(=O)Nc2ccc(-c3ccc4nnc(C)n4n3)cc2)cc1 | 1930 (inactive) |
| CCOC(=O)Cc1csc(SCc2cc(=O)oc3cc(O)ccc23)n1 | 1620 (inactive) |
| COc1ccc(Cc2nnc(NC(=O)Cc3cccs3)s2)cc1 | 1780 (inactive) |
| CCC(=O)N1c2ccccc2NC2=C(C(=O)CCC2)C1c1ccco1 (centres undefined) | 1690 (inactive) |
| COc1cccc(NC(=O)c2ccc(S(=O)(=O)N(C)C)cc2)c1 | 1680 (inactive) |
| Cc1cccc(NC(=O)c2sc(-c3ccccc3)nc2-c2ccc([N+](=O)[O-])cc2)c1 | 1770 (inactive) |

| SMILES | TR-FRET ratio |
| --- | --- |
| O=C(Nc1ccncc1)c1cc(-c2ccccn2)nc2ccc(Br)cc12 | 1860 (inactive) |
| Cc1nn(C)c(C(=O)NNC(=S)NC2CCCCC2)c1Cl | 1630 (inactive) |
| O=C(CCC1CCCN(C(=O)Cc2ccc(F)cc2)C1)N1CCN(c2ccccn2)CC1 (centres undefined) | 1640 (inactive) |
| CN1CCN(S(=O)(=O)c2cccc(C(=O)N3CCc4ccccc43)c2)CC1 | 1760 (inactive) |
| CCOc1ccc(N(CC(=O)NCCc2ccc(OC)cc2)S(C)(=O)=O)cc1 | 1790 (inactive) |
| Cc1c(CN2CCCC(C(=O)c3cccc(Cl)c3)C2)c(=O)n(-c2ccccc2)n1C (centres undefined) | 1510 (inactive) |
| CCSC1=NCCN1C(=O)c1ccc(S(=O)(=O)N(CC)CC)cc1 | 1800 (inactive) |
| O=C(COC(=O)c1ccc(F)cc1)Nc1nc2ccc([N+](=O)[O-])cc2s1 | 1760 (inactive) |
| Cc1ccc(NS(=O)(=O)c2cccs2)cc1S(=O)(=O)N1CCCCCC1 | 2400 (active) |
| Cc1ccc(N2C(=O)C(NC(=O)c3c(F)cccc3F)(C(F)(F)F)C3=C2CC(C)(C)CC3=O)cc1 (centres undefined) | 1770 (inactive) |
| O=C(COC(=O)c1cc(S(=O)(=O)N2CCCCC2)ccc1Cl)NCc1ccco1 | 1930 (inactive) |
| CCn1c(COc2ccccc2)nnc1SCC(=O)NCc1ccco1 | 1770 (inactive) |
| Cn1c(=O)cc(SCC(=O)N2CCCC2)c2cc(Cl)ccc21 | 3640 (active) |
| CC(C)n1c(=O)[nH]c2cc(C(=O)Nc3ccccc3)ccc21 | 1850 (inactive) |
| Cc1nn(C)c(C)c1S(=O)(=O)N1CCC(CO)(Cc2ccc(Cl)cc2)CC1 | 1980 (inactive) |
| CC(NC(=O)CCC(=O)N1CCN(S(=O)(=O)c2ccc(Cl)cc2)CC1)c1ccccc1 (centres undefined) | 2170 (inactive) |
| CCn1c(=O)cc(SCC(=O)NCCC2=CCCCC2)c2ccccc21 | 2120 (inactive) |
| CCc1cccc(C)c1NC(=O)COC(=O)Cc1ccsc1 | 1600 (inactive) |
| O=C(N/N=C/c1ccc([N+](=O)[O-])o1)c1cccc(S(=O)(=O)N2CCOCC2)c1 | 2000 (inactive) |
| O=C(CC1C(=O)NCCN1Cc1ccc(-c2ccccc2)cc1)NCC1CCOCC1 (centres undefined) | 1730 (inactive) |
